IL2 activator – activators of IL-2; activation, % (series mostly up to about 46 µM); 360,000 compounds, 0.065% hits; AID 652025; IL-2 activation reporter assay, cell-based qHTS; stimulated with anti-CD3/CD4/CD28 beads; in transgenic mouse T cells; in the data active means activation above about 50%; inconclusive means mostly about 30% to 49%
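Using fluorescent plate cytometry, EGFP and DsRed are detected in transgenic mouse T cells stimulated 18 h at 37 degrees C with antibody-coated beads after 60 min compound pretreatment.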
ClpP mod – qHTS Assay for Activators of ClpP | purified B. subtilis ClpP, FRET peptide cleavage, 20 min | Potency, µM (titrated, usually from 57.5 µM) | 340,000 compounds, 1.9% hits; active means well fitted falling curve with a large enough effect; inconclusive means small, poorly fitted or top-dose-only effect; inactive means no such curve, though single readings can be large or run the other way; further: the source files actives as falling curves though it sought activators and does not explain the sign; nearly all actives have a fitted effect of over 65% in size
Target sequence (P80244 whole entry, looked up): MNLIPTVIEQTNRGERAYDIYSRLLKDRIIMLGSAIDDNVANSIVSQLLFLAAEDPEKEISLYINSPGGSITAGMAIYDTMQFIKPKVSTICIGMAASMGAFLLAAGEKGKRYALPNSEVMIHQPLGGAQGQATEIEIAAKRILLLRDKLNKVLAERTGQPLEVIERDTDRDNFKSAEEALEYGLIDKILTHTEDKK
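FRET quenching reversal measured ClpP activation: 10 microg/mL B. subtilis ClpP at pH 8 with the FRET-FV decapeptide, read at 430 nm after 320 nm excitation. The 20-min minus 0-min signal was scaled between DMSO/no-enzyme wells and ADEP (5.8 microM final).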
NPSR antag – blocks cAMP signaling of the human neuropeptide S receptor; Q6W5P4; CHO-NPSR cells, cAMP TR-FRET, antagonist mode; Potency, µM (series often up to 38.3 µM), most hits filed as inhibitors; 220,000 compounds, 1% hits; further: nearly all actives have a fitted effect of over 50% in size
Target sequence (Q6W5P4 whole entry, looked up): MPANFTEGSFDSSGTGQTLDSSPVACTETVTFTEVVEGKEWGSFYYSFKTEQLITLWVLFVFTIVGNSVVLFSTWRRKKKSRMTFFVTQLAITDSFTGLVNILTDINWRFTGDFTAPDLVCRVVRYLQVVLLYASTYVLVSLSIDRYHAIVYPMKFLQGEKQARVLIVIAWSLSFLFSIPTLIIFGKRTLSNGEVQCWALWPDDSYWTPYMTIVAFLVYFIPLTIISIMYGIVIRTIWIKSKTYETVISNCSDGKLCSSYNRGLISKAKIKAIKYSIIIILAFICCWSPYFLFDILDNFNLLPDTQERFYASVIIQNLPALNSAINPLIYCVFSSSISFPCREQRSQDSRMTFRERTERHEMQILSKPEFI
PKM2 act – activators of human pyruvate kinase M2; P14618; purified PKM2, Kinase-Glo ATP luminescence, activation; response scale: 0% is enzyme alone, no compound; Potency, µM (top dose mostly 57.5 µM), hits mostly activators; 260,000 compounds, 0.34% hits; further: nearly all actives have a fitted effect of over 55% in size
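Kinase-Glo luminescence reports ATP generated from ADP (0.1 mM) and PEP (0.5 mM) by purified hPK-M2 after 1 h at room temperature, pH 7.2 imidazole buffer; intermediate enzyme activity allows detecting inhibitors and activators.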
Each line names hits and unclear results; the compound was inactive in the other large screens; ! = a repeat was not active. Rows were chosen to be rich in hits. Some 2% of all compounds tested hit in one or more screens of this group. Unless noted, the call rests on the fitted dose curve; in most records, active means well fitted curve in the direction sought with a large enough effect; inconclusive means small, poorly fitted or top-dose-only effect, or another doubt; inactive means no such curve, though single readings can be large; an effect the other way counts as inactive or inconclusive.

CC1CCCCN1S(=O)(=O)c1ccc(C(=O)Nc2sccc2C(N)=O)cc1 (stereo unspecified)	NPSR antag 1.58µM
Cc1cccn2c(N)c(-c3ccccc3)nc12	ClpP mod 16µM, NPSR antag inconclusive
CCN(CC)P(=O)(Nc1ccc(C)cc1Br)c1ccc(N(C)C)cc1NC(=O)c1ccco1 (stereo unspecified)	NPSR antag 10µM (no result: ClpP mod)
Cc1cccc(NC(=O)CN(CC2CCCO2)C(=O)c2ccc(S(C)(=O)=O)cc2)c1C (stereo unspecified)	ClpP mod 25.1µM (no result: NPSR antag, PKM2 act)
COc1cc(CN2C[C@@H](CO)O[C@@H](n3cnc4c(NC5CC5)ncnc43)C2)cc(OC)c1OC	none (no result: NPSR antag, PKM2 act)
Cc1cccc(NS(=O)(=O)c2ccc(C(C)(C)C)cc2)n1	none (no result: NPSR antag)
CCCCCCCc1c(C)nc(N2CCOCC2)[nH]c1=O	none
O=C1COc2cc(S(=O)(=O)CCC(=O)NC3CCCCC3)c(Cl)cc2N1	none (no result: IL2 activator, NPSR antag, PKM2 act)
CN(C)/C=C(\C(=O)c1ccccc1)c1nnnn1-c1ccccc1	none
Nc1c(C(=O)NC2CC2)c2nc3ccccc3nc2n1-c1ccc2c(c1)OCO2	ClpP mod 32µM
Cc1c(Br)c([N+](=O)[O-])nn1CC(=O)NCc1ccco1	ClpP mod 35µM
CCN1CCN(S(=O)(=O)c2ccc(Cl)c(C(=O)NC(C)c3ccccc3Cl)c2)CC1 (stereo unspecified)	ClpP mod 35µM (no result: NPSR antag, PKM2 act)
CCc1ccc(NC(=O)CSc2nnc(-c3ccccn3)n2C)cc1	none
COc1cccc(N2CCN(c3ncnc4c3cnn4-c3ccc(C)cc3C)CC2)c1	NPSR antag 10µM
Cc1ccccc1NC(=O)c1sc2nc(N3CCOCC3)c3c(c2c1N)CCCC3	none (no result: NPSR antag, PKM2 act)
CN(CC(=O)NCCCN1CCOCC1)S(=O)(=O)c1ccc(Cl)cc1	ClpP mod 20µM (no result: NPSR antag, PKM2 act)
CC(=O)N1CCCc2cc(S(=O)(=O)NCCC3=CCCCC3)ccc21	none
COc1ccccc1-n1cnc2cc(NCc3ccccc3O)ccc21	none
CCOC(=O)Cc1ccc(NC(=O)Nc2nnc(N3CCCCC3C)s2)cc1 (stereo unspecified)	none (no result: IL2 activator, NPSR antag, PKM2 act)
COc1ccc(-n2c(-c3ccc(Cl)cc3)c[n+]3c2CCc2ccccc2-3)cc1	none (no result: ClpP mod)
CCn1c(C)c(C)c2cc(C(=O)NCCc3ccco3)ccc21	PKM2 act 28µM (no result: NPSR antag)
Cc1ccc(NC(=O)CCc2c(C)nc3cc(-c4ccccc4)nn3c2C)cc1F	ClpP mod 28µM (no result: IL2 activator, NPSR antag, PKM2 act)
COc1cc(C(=O)NCc2cccc3ccccc23)cc(Cl)c1OC	PKM2 act 18µM
O=C(NCc1ccco1)c1ccccc1NS(=O)(=O)c1ccc2c(c1)OCCO2	ClpP mod 31.6µM
O=C(CC(=O)N/N=C/c1ccc(C(=O)O)cc1)NCCc1ccccc1	none (no result: NPSR antag)
O=C(Nc1ccc2c(c1)N(S(=O)(=O)c1cccs1)CCC2)c1c(F)cccc1F	ClpP mod 11µM (no result: NPSR antag, PKM2 act)
O=C(Nc1ccc(Br)cn1)c1cccc2ccccc12	ClpP mod 25µM (no result: NPSR antag, PKM2 act)
CCN(CC)C(=O)C1=C(C)N(Cc2ccccc2)C(=O)C(CC(=O)NC2CCCC2)C1 (stereo unspecified)	none (no result: NPSR antag, PKM2 act)
COc1ccc(C(=O)Cc2nnc(C)s2)cc1	ClpP mod 20µM
COc1ccc(CCNC(=O)c2cnc3sc(N4CCCCC4)nn3c2=O)cc1OC	none (no result: IL2 activator, NPSR antag, PKM2 act)
Cc1ccccc1CCNC(=O)c1ccc2c(c1)c(C)c(C)n2C	none (no result: IL2 activator, NPSR antag, PKM2 act)
CCc1cc2c3c(c(=O)oc2cc1OC)CCCC3	ClpP mod 35µM
CSc1nc2nccc(-c3ccc(-c4ccccc4)cc3)n2n1	ClpP mod 28.2µM, NPSR antag inconclusive
CCOC(=O)c1sc2nc[nH]c(=O)c2c1C	ClpP mod 31.6µM
Cn1ccnc1SCC(=O)Nc1cc(S(=O)(=O)N2CCOCC2)ccc1Cl	none
O=C(CSc1nnc2n1CCCN2)c1ccc(Cl)cc1	ClpP mod 14µM
COC(=O)c1[nH]c2ccccc2c1NC(=O)CN1CCN(C/C=C/c2ccccc2)CC1	ClpP mod 22.4µM
COc1cc(OC)c(OC)cc1/C=N/NC(=S)NCCN1CCOCC1	none (no result: ClpP mod)
Cc1ccc(NC(=O)Cc2n[nH]c(=S)n2C)cc1	none (no result: ClpP mod)
COc1cc(CC(=O)OCC(=O)NC2CCCCCC2)cc(OC)c1OC	none (no result: NPSR antag, PKM2 act)
CCn1c(-c2cc3c(C(F)(F)F)nn(C)c3s2)n[nH]c1=S	ClpP mod 28µM
Cc1ccc(NC2=C/C(=N/S(=O)(=O)c3cccs3)c3ccccc3C2=O)cc1	NPSR antag 10µM
COc1ccc(C2Nc3ccccc3-c3cc(C)nn32)cc1OC (stereo unspecified)	ClpP mod 14µM (no result: IL2 activator, NPSR antag, PKM2 act)
CCOC(=O)C1CCN(c2nc3cc(OC)ccc3cc2C#N)CC1	ClpP mod inconclusive
Cc1cc(C)n(-c2nc(SCC(=O)O)c3c4c(sc3n2)CCCC4)n1	none (no result: IL2 activator, ClpP mod)
CN(C)C(=O)Cn1c(SCC(=O)Nc2ccc3c(c2)OCO3)nc2ccccc21	ClpP mod 15.8µM
CCc1nc(NCc2ccccc2)c(C#N)c2c1CCCC2	none
COCCn1c(SCC(=O)NNC(=O)c2ccccc2)nc2ccccc2c1=O	ClpP mod 28µM
COCCNC(=O)c1c(N)n(/N=C/c2cccs2)c2nc3ccccc3nc12	ClpP mod inconclusive
CCOc1cccc(C2Nc3ccccc3-c3cc(C)nn32)c1O (stereo unspecified)	none (no result: IL2 activator, NPSR antag, PKM2 act)
C=CCn1cc(-c2ccc(Cl)cc2)cc(C#N)c1=O	ClpP mod 32µM
Nc1ccc(Cl)c(S(=O)(=O)Nc2ccc(Cl)cc2)c1	none (no result: ClpP mod)
O=C(CCCNS(=O)(=O)c1ccc(Br)cc1)N1CC[C@@]2(O)CCCC[C@H]2C1	none
CCOC(=O)C1CCN(C(=O)COC(=O)c2oc3ccc(OC)cc3c2C)CC1	none (no result: NPSR antag, PKM2 act)
COCCCNC(=O)CSc1nc2cc(C(=O)NCCOC)ccc2c(=O)n1Cc1ccc2c(c1)OCO2	none (no result: NPSR antag, PKM2 act)
Cc1cc(C)c(NC(=O)Cn2c(=O)n(Cc3ccccc3)c(=O)c3c(C)c(C(=O)N(C)C)sc32)c(C)c1	none (no result: IL2 activator, NPSR antag, PKM2 act)
O=C1C(=C(c2ccccc2)c2ccccc2)Nc2ccccc21	NPSR antag 13µM
O=C(Nc1ncc2c(n1)-c1ccccc1CC2)c1ccc(Cl)cc1	ClpP mod 28.2µM
Cc1cc(C)cc(-n2c3nc4ccccc4nc3c3c(=O)n(Cc4ccco4)cnc32)c1	NPSR antag 10µM
CCN(CC)CCCN(Cc1cc2cc3c(cc2[nH]c1=O)OCO3)C(=O)Nc1ccccc1OC	ClpP mod 32µM
CN(C)C(=O)CSc1nc(-c2cccs2)c(-c2cccs2)[nH]1	none (no result: ClpP mod, NPSR antag)
COc1ccccc1CN1C(=NC(=O)C2CCCCC2)SC2CS(=O)(=O)CC21 (stereo unspecified)	none (no result: NPSR antag)
CC(C)(C)OC(=O)N1CCC(c2c(C(=O)N3CCN(c4ncccn4)CC3)cnn2-c2ccc(F)cc2)CC1	none (no result: IL2 activator, NPSR antag, PKM2 act)
O=C1CCCN1CCC(=O)N1CCCC(Nc2ccc(F)cc2)C1 (stereo unspecified)	ClpP mod 28.2µM (no result: NPSR antag)
CC(C)CN1C(=O)C(=O)N(CC(=O)NC2CCCc3ccccc32)C1=O (stereo unspecified)	none
